Common to all, as to details: tags: pcDNA3.1 expression
The target in test [1] is T1, variant nuclease E154G/L38G/K221G combination (P14R, D32R, I61R, E311R, E154G, L38G, K221G).
T1 chain: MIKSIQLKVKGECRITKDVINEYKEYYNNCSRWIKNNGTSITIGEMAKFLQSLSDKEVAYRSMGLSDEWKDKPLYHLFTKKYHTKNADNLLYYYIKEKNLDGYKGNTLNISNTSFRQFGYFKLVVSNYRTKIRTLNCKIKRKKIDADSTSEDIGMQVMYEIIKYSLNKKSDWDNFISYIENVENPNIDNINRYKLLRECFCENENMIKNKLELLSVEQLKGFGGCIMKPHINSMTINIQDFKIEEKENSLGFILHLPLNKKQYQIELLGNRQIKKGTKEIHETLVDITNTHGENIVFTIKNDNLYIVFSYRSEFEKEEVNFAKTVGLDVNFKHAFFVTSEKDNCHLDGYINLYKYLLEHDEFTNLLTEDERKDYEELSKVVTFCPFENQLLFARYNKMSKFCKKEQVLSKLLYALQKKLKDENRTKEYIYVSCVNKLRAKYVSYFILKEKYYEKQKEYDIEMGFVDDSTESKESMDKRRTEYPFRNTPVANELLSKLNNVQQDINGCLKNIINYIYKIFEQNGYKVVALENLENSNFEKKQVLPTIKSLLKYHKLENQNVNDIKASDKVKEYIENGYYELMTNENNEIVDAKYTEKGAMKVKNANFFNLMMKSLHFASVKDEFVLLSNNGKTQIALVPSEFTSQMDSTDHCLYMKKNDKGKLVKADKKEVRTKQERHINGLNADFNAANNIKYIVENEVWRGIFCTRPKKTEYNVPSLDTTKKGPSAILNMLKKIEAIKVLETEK
The test is described as follows: cell_activity; PAM 5'-ATTG-3'.

In test [2] the target is T1, variant nuclease E154G/L38G/K221G …. In words: cell_activity; PAM 5'-TTTA-3'. Here is the method:
(§1) Approximately 16 hours prior to transfection, 25,000 HEK293T cells in DMEM/10% FBS+Pen/Strep (D10 media) were plated into each well of a 96-well plate. On the day of transfection, the cells were 70-90% confluent. For each well to be transfected, a mixture of Lipofectamine 2000™ and Opti-MEM™ was prepared and incubated at room temperature for 5 minutes (Solution 1). After incubation, the Lipofectamine 2000™:Opti-MEM™ mixture was added to a separate mixture containing nuclease plasmid, RNA guide plasmid, and Opti-MEM™ (Solution 2). In the case of negative controls, the RNA guide plasmid was not included in Solution 2. Solutions 1 and 2 were mixed by pipetting up and down, then incubated at room temperature for 25 minutes. Following incubation, the Solution 1 and 2 mixture was added dropwise to each well of a 96-well plate containing the cells. Approximately 72 hours post transfection, cells were trypsinized by adding TrypLE™ to the center of each well and incubating at 37° C. for approximately 5 minutes. D10 media was then added to each well and mixed to resuspend cells. The resuspended cells were centrifuged at 500 g for 10 minutes to obtain a pellet, and the supernatant was discarded. […]
(§2) The percentage of NGS reads containing indels (% indels) were calculated. […]

The target is the same in test [3]. In words: cell_activity; PAM 5'-TTTG-3'. The procedure:
as §1, §2

B1: EMX1 crRNA ; EMX1 target (ssRNA ; dsDNA)
RNA: CUUGUUGUAUAUGUCCUUUUAUAGGUAUUAAACAACCCGCCGCUUCCUGAGCCAUC
DNA 1: CCGCCGCTTCCTGAGCCATC
DNA 2: GATGGCTCAGGAAGCGGCGG
As for B1, the indel editing activity in test [1] was 0.17 fold of WT.

B2: VEGFA crRNA ; VEGFA target (ssRNA ; dsDNA)
RNA: CUUGUUGUAUAUGUCCUUUUAUAGGUAUUAAACAACUCCAGACCACCAAUGGGCAC
DNA 1: TCCAGACCACCAATGGGCAC
DNA 2: GTGCCCATTGGTGGTCTGGA
Turning to B2, in test [2], the indel activity is 0.06 fold of WT.

B3: AAVS1 crRNA ; AAVS1 target (ssRNA ; dsDNA)
RNA: CUUGUUGUAUAUGUCCUUUUAUAGGUAUUAAACAACUGAGAAUGGUGCGUCCUAGG
DNA 1: TGAGAATGGTGCGTCCTAGG
DNA 2: CCTAGGACGCACCATTCTCA
For B3, in test [3], the indel activity is 0.19 fold of WT.

(Values after patent publication US20240035010, “COMPOSITIONS COMPRISING A VARIANT POLYPEPTIDE AND USES THEREOF” (Arbor Biotechnologies, Inc., published 2024).)
